Bioassay records: PubChem, National Center for Advancing Translational Sciences (NCATS)
Shown are actives, neighbours in structure and some others; about 11% of the full set was active somewhere.
HPGD block: blocks human HPGD enzyme activity | P15428 | purified HPGD, NADH fluorescence kinetic, PGE2 substrate | Potency, µM, usual class: inhibitors | 150,000 tested, 4.3% active; active = well fitted inhibition curve with a large enough effect, not every such curve was filed as active; inconclusive = small, poorly fitted or top-dose-only effect, or another doubt; inactive = no such curve, though single readings can be large or run the other way
Target sequence (P15428 whole entry, looked up): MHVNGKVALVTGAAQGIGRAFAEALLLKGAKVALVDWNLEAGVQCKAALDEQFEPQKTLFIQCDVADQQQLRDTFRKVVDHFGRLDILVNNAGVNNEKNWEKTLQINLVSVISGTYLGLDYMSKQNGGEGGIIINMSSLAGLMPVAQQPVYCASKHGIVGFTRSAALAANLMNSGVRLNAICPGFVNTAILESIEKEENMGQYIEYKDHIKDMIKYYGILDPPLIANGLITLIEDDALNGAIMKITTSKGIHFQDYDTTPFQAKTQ
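20 nM HPGD preincubated 15 min at room temperature with compound in 50 mM Tris-HCl pH 8, 0.01% Tween 20. Started with 1 mM NAD+ and 30 uM prostaglandin E2; NADH fluorescence (360/450 nm) read 5 times over 30-s intervals, last minus first.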
HTT ATP protect: protects HTT-Q103 PC12 cells, measured by ATP | PC12 HTT-Q103 induced, cytoprotection, ATP luminescence, 40 h | Potency, µM (highest dose often 56.4 µM), hits mostly activators | 230,000 tested, 0.14% active; note: nearly all actives have a fitted effect of over 45% in size
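Rat PC12, Q103 Htt exon1-GFP fusion, ecdysone promoter; tebufenozide inducer 100 nM final; compound titration; qHTS, 1500 cells/well; ATPlite luminescent read.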
PNC inhibitor: perinucleolar compartment assembly inhibition | PC3M PTB-GFP, PNC prevalence imaging, 16 h; hits give low values | 140,000 tested, 3.1% active | activity change (PNC), negative = inhibition, % at 10 µM;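 active = readout at or below -70, meaning at least 70% loss of cells showing the perinucleolar compartment, a nuclear body marking cancer cells; inconclusive = readout between -30 and a set limit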
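Compounds are pinned in duplicate onto adhered PC3M cells stably expressing GFP-tagged PTB and incubated 16 h at 37 C. Cells are then fixed, nuclei stained with Hoechst, and PNC-positive cells counted.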
CBFb-RUNX1 inh: CBF-beta/RUNX1 interaction disruption; AID 1477; Potency, µM (doses to about 59.8 µM), most hits filed as inhibitors; Q01196+Q13951; AlphaScreen CBFb-His/RUNX1-biotin binding, biochemical; 230,000 tested, under 10 active
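Inhibition was taken as any reduction in AlphaScreen signal from the CBF-beta–RUNX1 pair (His and biotin tags, 30 nM each), measured after compound (15 min) and bead (90 min) incubations at room temperature.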
ALDH1A1 inh: inhibitors of human aldehyde dehydrogenase 1A1; Potency, µM (series often up to 75.3 µM), actives largely listed as inhibitors; 220,000 tested, 7.3% active; P00352; Purified ALDH1A1, NADH fluorescence, propionaldehyde substrate; active = well fitted inhibition curve with a large enough effect, not every such curve was filed as active; inconclusive = small, poorly fitted or top-dose-only effect, or another doubt; inactive = no such curve, though single readings can be large or run the other way
HTT aggregate: reduces HttQ103-GFP aggregates in PC12 cells; PC12 HttQ103-GFP aggregates, Acumen cytometry, 40 h; Potency, µM (titrated, usually from 46.1 µM), most hits filed as inhibitors; 220,000 tested, 1.1% active; note: nearly all actives have a fitted effect of over 60% in size
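Multiplexed with ATP-based cell death, this channel scores GFP aggregates in PC12 cells expressing inducible HTTex1-Q103-GFP. Induction used 100 nM tebufenozide; compounds were tested in concentration series.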
Numbers stand for hits; n = inactive; u = inconclusive; x = no result shown; [ ] = dose if it differs, or a comment. Unless noted, calls come from the whole dose curve; as a rule, active = well fitted curve in the direction sought with a large enough effect; inconclusive = small, poorly fitted or top-dose-only effect, or another doubt; inactive = no such curve, though single readings can be large; an effect the other way counts as inactive or inconclusive.

SMILES	HPGD block	HTT ATP protect	PNC inhibitor	CBFb-RUNX1 inh	ALDH1A1 inh	HTT aggregate
N#C/C(=N\Nc1ccccc1F)C(=N)N1CCCCC1	n	n[10 µM]	-85	n	u	n
CCCCC(=O)NCCc1c(Cc2ccccc2)[nH]c2ccccc12	15.8µM	n	x	n	u	x
CS(=O)(=O)N1CCN(c2ccccc2NC(=S)NC(=O)c2cccs2)CC1	x	n	x	n	0.447µM	n
Cc1cc(Cl)ccc1OCc1cn2cccnc2n1	x	n[10 µM]	x	n	u	n
Cc1ccc(-n2c(N)c(C(=O)NCc3cccnc3)sc2=S)cc1	25.1µM	n	n	n	u	n
COc1cccc(Cn2c(=O)cnc3cnc(Oc4ccccc4)nc32)c1	x	n	x	x	n	x
CCCN1C(=O)/C(=C2\SC(=S)N(c3c(C)n(C)n(-c4ccccc4)c3=O)C2=O)c2ccccc21	x	n[10 µM]	x	n	x	n[9.22 µM]
O=C(O)CCCCCNC(=O)Cn1nnc2ccccc2c1=O	x	n[10 µM]	x	n	x	n[9.22 µM]
CC12CN3CC(C)(CN(C1)C3c1c[nH]c3ccccc13)C2=O (centres undefined)	x	n[10 µM]	x	n	n	n[9.22 µM]
COc1ccc([C@@H]2CNC(=O)C2)cc1OC1CCCC1	n	u	x	n	u	n
O=[N+]([O-])c1cc(Cc2ccccc2)cc(C=Nc2ccc(N3CCOCC3)cc2)c1O	5.01µM	x	n	u	u	n
COc1ccc(/C=C/c2ccccc2)cc1C1C2C=CCCC2(C)C(=O)N1Cc1ccccc1 (centres undefined)	x	x	x	n	x	x
S=c1nc(-c2ccccc2Br)[nH][nH]1	13µM	n[10 µM]	u	n	10µM	n
Cc1ccc(S(=O)(=O)/C(C#N)=C/c2c(N3CCCCC3)nc3ccccn3c2=O)cc1	x	n[10 µM]	x	n	x	n[9.22 µM]
Cc1ccc(C(=O)c2nocc2C(=O)c2cccs2)cc1	22µM	n	n	n	3.2µM	n
CCc1nnc(NC(=O)CN2C(=O)/C(=C/c3cc(OC)c(OC)c(OC)c3)SC2=S)s1	n	n[10 µM]	n	n	n	n
CCCC[n+]1ccn(C2=C([O-])c3ccccc3C(=O)/C2=N\S(=O)(=O)c2ccccc2)c1	n	n	n	n	u	u
Cc1ccc(S(=O)(=O)/C(C#N)=C/c2c(N3CC(C)OC(C)C3)nc3ccccn3c2=O)cc1 (centres undefined)	14.1µM	n	n	n	n	n
COc1cccc(/C=N/NC(=O)CNC(=O)c2ccc(S(=O)(=O)N3CCCC3)cc2)c1OC	x	x	x	n	u	n
C=CCc1cccc(OC)c1OCCOCCn1ccnc1	n	n[0.074 µM]	n	u	20µM	n
CC(C)(C)N1C(=O)c2ccccc2NC(=O)N1Cc1ccccc1	n	n	n	n	n	n
CN[C@@H](CCCN=C(N)N)C(=O)N[C@@H](CCCCN)C(=O)N1CCC[C@H]1C(=O)N[C@@H](Cc1c[nH]c2ccccc12)C(=O)N[C@H](C(=O)N[C@H](CC(C)C)C(=O)O)C(C)(C)C	x	x	x	n	x	x
COCCn1c(=O)c(-c2ccc(OC)cc2)nc2cnc(N3CCN(C)CC3)nc21	x	n	x	x	u	x
N#Cc1c(-c2ccco2)nc(SCc2ccc(F)cc2)[nH]c1=O	10µM	n	n	n	n	n
CC(NC(=O)C1CCCN(S(=O)(=O)c2cnc[nH]2)C1)c1ccccc1 (centres undefined)	n	n	-81.3	n	n	n
SMILES	HPGD block	HTT ATP protect	PNC inhibitor	CBFb-RUNX1 inh	ALDH1A1 inh	HTT aggregate
Cc1nc(-c2ccccc2)c(-c2ccncc2)o1	x	x	x	n	x	x
c1cc2c3c(c1)ccc1cccc(c13)C2	n	n	x	n	n	x
NC(=S)NNc1ccnc2cc(Cl)ccc12	x	n	x	n	1.4µM	n
N#Cc1nc(-c2ccc(OCc3ccc(Cl)cc3)cc2)oc1NCc1cccnc1	n	n	n	n	u	n
CN1CCCN(C)C1c1cc([N+](=O)[O-])ccc1O	n	n[10 µM]	x	x	n[13.5 µM]	x
CC(=O)Nc1ccc(NCN2C(=O)[C@@H]3[C@H]4CC[C@H](C4)[C@@H]3C2=O)cc1	n	n[1.9 µM]	n	n	u	n
CCCCCCCCCC(=O)NO	x	n	x	x	x	n
O=C(CSc1nc2cc(S(=O)(=O)N3CCOCC3)ccc2o1)Nc1c(F)cccc1F	x	n[10 µM]	x	n	3.98µM	n
CCC1=C[C@@H]2CN(C1)Cc1c([nH]c3ccccc13)[C@@](C(=O)OC)(c1cc3c(cc1OC)N(C)[C@@H]1[C@@](O)(C(=O)OC)[C@H](OC(C)=O)[C@]4(CC)C=CCN5CC[C@]31[C@@H]54)C2	x	n	x	x	x	5.6µM
CCOC(=O)c1ccccc1NC(=S)N1CC(C)CC(C)C1 (centres undefined)	n	n[10 µM]	u	n	25µM	n
CC(OC(=O)/C=C/c1ccco1)C(=O)Nc1cccc([N+](=O)[O-])c1 (centres undefined)	u	n[10 µM]	-84	n	u	n
COc1ccc(N=C2NC(=O)C(CC(=O)NCCc3ccc(OC)c(OC)c3)S2)cc1 (centres undefined)	x	n[10 µM]	x	n	11µM	n
CCn1c(=O)cc(SCC(=O)Nc2ccccc2N2CCN(C)CC2)c2ccccc21	x	n[0.074 µM]	x	x	x	x
CC1(C)CCC[C@@](C)([C@H]2CC[C@]3(C)[C@@H]2[C@H](O)CC2[C@@]4(C)CC[C@H](O)C(C)(C)[C@@H]4[C@@H](O)C[C@]23C)O1 (some centres undefined)	x	x	x	n	x	x
CCCCCCOC(=O)C[N+](C)(C)CCOC1CC2CCC1(C)C2(C)C (centres undefined)	n	n[10 µM]	n	n	n	6.3µM
COC(=O)[C@H](COC(C)(C)C)NC(=O)O[C@@H]1C(=O)c2cc(Br)ccc2O[C@H]1c1ccc2c(c1)OCO2	n	n	x	n	n	x
COc1ccc(CNC(=O)CCSCc2cccc(Cl)c2)c(OC)c1	28.2µM	n[10 µM]	n	n	u	n
CCCCn1c2ccc(F)cc2c2nnc(NN)nc21	x	n	x	n	2.2µM	n
COc1ccc(/C=C/N(CCc2ccc(OC)c(OC)c2)C(=O)c2ccccn2)cc1	x	n[10 µM]	x	n[13.1 µM]	u	x
CC1CCCN(c2ccc(C(=O)NCc3cccs3)cn2)C1 (centres undefined)	28µM	n[10 µM]	u	n	u	n
COc1cc([N+](=O)[O-])cc(/C=N/NC(=O)C(C)Nc2cccc(C)c2)c1O (centres undefined)	n	n[10 µM]	u	n	n	10µM
COc1cc2[nH]c(=S)nc(Nc3ccc(NC(C)=O)cc3)c2cc1OC	x	n[10 µM]	x	n	n	n
O=C(Cn1cnc2c(nnn2-c2ccc(F)cc2)c1=O)N1CCCc2ccccc21	n	n	n	n	28µM	n
Cc1nn(-c2cccc([N+](=O)[O-])c2)c(N)c1-c1ccccc1	x	n[10 µM]	x	n	n	n
Cn1c2ccccc2c2nnc(SCC(=O)NCc3ccoc3)nc21	x	n	x	n	n	n
S=C1Cc2ccccc2N1	x	1.26µM	x	x	x	n[9.22 µM]
